Data published in PubChem BioAssay AID493035 (The Scripps Research Institute Molecular Screening Center, 2011).
The whole screen tested about 2,000 compounds, of which about 45 (2%) were called active. The sample holds actives, similar compounds and a random draw of the others, so the mix is not that of the screen. Unmarked numbers belong to inactive results.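 How the source made its calls: active means inhibition above the mean of all tested compounds plus 3 SD (cut at about 49% in these data); inactive means the rest.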

Each compound was assayed against Perilipin-5 (Homo sapiens) + 1-acylglycerol-3-phosphate O-acyltransferase ABHD5 (Homo sapiens) (UniProt Q00G26+Q8WTS1) (assay: blockers of ABHD5 binding to perilipin-5 – cell lysate, split luciferase complementation, luminescence, NIH validation set, pilot screen (AID 493035;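 further: 0% = DMSO only wells while the 100% control is not stated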)). Settings: split G. princeps luciferase complementation, lysates, 4 h; at 7.9 µM, hits give high values.
Perilipin-5 (Homo sapiens) + 1-acylglycerol-3-phosphate O-acyltransferase ABHD5 (Homo sapiens), sequence (Q00G26 whole entry, looked up): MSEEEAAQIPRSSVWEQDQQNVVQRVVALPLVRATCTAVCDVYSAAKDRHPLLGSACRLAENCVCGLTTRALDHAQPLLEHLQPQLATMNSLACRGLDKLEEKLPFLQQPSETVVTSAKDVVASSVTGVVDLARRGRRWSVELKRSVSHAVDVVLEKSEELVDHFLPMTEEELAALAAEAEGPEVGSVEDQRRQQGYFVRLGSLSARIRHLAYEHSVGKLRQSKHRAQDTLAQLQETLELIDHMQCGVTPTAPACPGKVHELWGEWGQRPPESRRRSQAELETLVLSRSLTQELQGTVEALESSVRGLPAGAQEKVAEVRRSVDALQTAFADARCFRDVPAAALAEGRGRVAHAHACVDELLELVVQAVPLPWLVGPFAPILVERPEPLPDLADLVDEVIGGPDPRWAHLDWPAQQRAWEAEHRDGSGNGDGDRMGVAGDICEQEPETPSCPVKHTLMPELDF
Perilipin-5 (Homo sapiens) + 1-acylglycerol-3-phosphate O-acyltransferase ABHD5 (Homo sapiens), sequence (Q8WTS1 whole entry, looked up): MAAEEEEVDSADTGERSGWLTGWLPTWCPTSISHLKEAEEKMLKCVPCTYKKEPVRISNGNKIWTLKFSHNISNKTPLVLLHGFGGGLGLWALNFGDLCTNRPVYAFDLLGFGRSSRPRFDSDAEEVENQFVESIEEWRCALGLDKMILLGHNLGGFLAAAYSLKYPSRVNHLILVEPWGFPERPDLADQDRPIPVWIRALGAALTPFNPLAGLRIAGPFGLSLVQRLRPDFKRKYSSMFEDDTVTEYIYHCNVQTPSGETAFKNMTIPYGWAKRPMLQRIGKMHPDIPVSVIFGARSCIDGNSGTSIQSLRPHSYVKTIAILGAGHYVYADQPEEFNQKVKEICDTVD

| SMILES | inhibition |
| --- | --- |
| O=C(NC(=S)Nc1ccc(N2CCN(C(=O)c3ccccc3)CC2)cc1)c1cccs1 | 11.4% |
| COc1c(C)cc(C(=O)C2CCCN(Cc3ccc(Oc4ncccn4)cc3)C2)cc1C (stereo unspecified) | -0.46% |
| COc1ccc(CN(CCC(c2ccccc2)c2ccc(OC(C)C)cc2)C(=O)CCl)cc1OC (stereo unspecified) | 67% (active) |
| O=C(c1ccc(Cl)cc1)C1CCCN(C(=O)/C=C/c2ccccn2)C1 (stereo unspecified) | 8.56% |
| COc1cc2c(cc1OC)/C(=C/c1ccc(Cl)cc1)C(=O)OC2 | 33.3% |
| Cc1cccc(C(=O)c2cccc(C)c2)c1 | -8.84% |
| COc1c(C=O)c(CCN(C)C(=O)c2ccc(F)cc2)cc2c1OCO2 | 3.02% |
| O=C(O)c1ccc(C(=O)C(=O)c2ccccc2)cc1 | -3.75% |
| S=C(NCc1ccccc1)NCc1cccc(CNC(=S)NCc2ccccc2)c1 | 10.2% |
| Cc1ccc(S(=O)(=O)N[C@@H](Cc2ccccc2)C(=O)CCl)cc1 | 84.4% (active) |
| O=C(O)/C=C/c1cccc(OCc2ccccc2)c1 | -15.3% |
| COc1ccc(NC(=O)C2C(=O)N(CCO)C3(C)CC2c2ccccc2O3)cc1 (stereo unspecified) | -8.28% |
| Cc1ccc(C2=NOC(=O)/C2=C\C=C\c2ccccc2)cc1 | 94.4% (active) |
| Cc1ccccc1OCCSc1nc2ncnc(N)c2[nH]1 | -10.3% |
| CC(C)(C)C(=O)N1CCCC1C(=O)O (stereo unspecified) | -7.48% |
| Cc1ccc(S(=O)(=O)n2ccnc2)cc1C | -3.74% |
| Cn1c(=O)c(C(=O)NCCO)c(O)c2ccccc21 | -4.23% |
| O=C(O)CCSCCC(=O)O | 2.26% |
| COc1cccc(/C=C/C(=O)c2c(O)cc(C)oc2=O)c1O | 44.4% |
| N/C(=N\OC(=O)CCCOc1ccc(Cl)cc1Cl)c1ccccn1 | -4.4% |
| COc1ccc(C2=CC(=O)C=CC2=O)cc1 | 69.1% (active) |

| SMILES | inhibition |
| --- | --- |
| CCn1cc(CN2N=C(C)CC2c2ccccc2)c(C)n1 (stereo unspecified) | 2.34% |
| O=C(O)C1[C@H]2C(=O)N(C3CCCC3)C[C@]23C=C[C@H]1O3 (stereo partly specified) | -13.3% |
| O=C(Nc1cccc(C(=O)O)c1)/C(=C\c1ccccc1)NC(=O)c1ccccc1 | -2.05% |
| CCN(CC)C(=S)SSC(=S)N(CC)CC | 95.2% (active) |
| COc1ccc2oc(=O)c(C(=O)N3CCN(c4ccccc4)CC3)cc2c1 | 9.11% |
| CC1(C)c2ccccc2N2CC(=O)N(CC(N)=O)C21C (stereo unspecified) | 4.9% |
| COc1cc(/C=C(\C#N)C(=O)N2CCc3ccccc32)ccc1O | 50.3% (active) |
| CCc1c(C)c2ccc(OCC(=O)OC(C)C)c(C)c2oc1=O | -3.95% |
| COc1ccc(C2CC(c3c(O)cc(C)oc3=O)=NCCS2)c(OC)c1 (stereo unspecified) | 22.5% |
| CCc1cc(=O)oc2cc3occ(-c4ccc(OC)c(F)c4)c3cc12 | 14.2% |
| Cn1cc(/C=C/C(=O)c2ccccc2)c2ccccc21 | 13.7% |
| CC(C)OC(=O)CC1C(=O)NCCN1C(=S)NC(=O)c1cccs1 (stereo unspecified) | -6.51% |
| COc1ccc(C2=NOC(COc3ccc4c(C)cc(=O)oc4c3)C2)c(OC)c1 (stereo unspecified) | 27.1% |
| CC(CCc1ccccc1)NC(=O)/C=C/c1ccccc1 (stereo unspecified) | 0.97% |
| CNS(=O)(=O)c1ccc(C)cc1 | -16.6% |
| Cc1ccc2c(CC(=O)O)coc2c1 | -6.46% |
| Cc1ccc(N2C(=O)c3ccccc3C2=O)cc1C | -3.44% |
| CSCCC(NC(=O)/C(=C/c1ccc2c(c1)OCO2)NC(=O)c1cccc([N+](=O)[O-])c1)C(=O)O (stereo unspecified) | 5.37% |
| O=C(c1cccnc1)N1N=C(C2CC2)CC1(O)C(F)(F)F (stereo unspecified) | 2.77% |
| CSCCC(NC(=O)OC(C)(C)C)C(=O)Oc1ccc2c(=O)c(-c3ccc4c(c3)OCCO4)coc2c1 (stereo unspecified) | 69.1% (active) |
